Reference: PubChem BioAssay (Tox21)
Inconclusive results are not listed. A call without a number means that no potency is given here. Activity calls are given as the source filed them. The call rests on the fitted dose curve; in most records, active means well fitted cell-killing curve with a large enough effect in the repeat runs; inconclusive means weak or mixed curves, or effect the other way; inactive means flat fitted curve, though single readings scatter.

assay: qHTS RealTime-Glo MT Cell Viability Assay in HEK293 cells - 16 hour (AID 1224872); conditions: RealTime-Glo luminescence; series mostly up to 76.8 µM; further: nearly all actives have a fitted effect of over 50% in size; on activity change, negative = cytotoxicity: top concentration of the series differs between compounds
Text: National Center for Advancing Translational Sciences [NCATS]
NIH Chemical Genomics Center [NCGC]
U.S. Environmental Protection Agency [EPA]
National Institutes of Environmental Health Sciences [NIEHS]
National Toxicology Program [NTP]
U.S. Food and Drug Administration [FDA]
Measure of cell viability is critical in the cell-base assay. Analysis of cell viability is necessary for the characterization of cell responses to cytotoxic drugs and environmental stress. A RealTime-Glo MT Cell Viability Assay to monitor cell viability in real time of continues cell culture during 40 hours of compound treatment was used to screen Tox21 10K library compounds in Hek293 cells. The RealTime-Glo MT Cell Viability Assay is a nonlytic, homogeneous, bioluminescent method to measure cell viability in real time using a simple, plate-based method. The assay involves adding NanoLuc luciferase and a cell-permeant prosubstrate to cells in culture. Viable cells reduce the proprietary prosubstrate to generate a substrate for NanoLuc luciferase. This substrate diffuses from cells into the surrounding culture medium, where it is rapidly used by the NanoLuc Enzyme to produce a luminescent signal. The signal correlates with the number of viable cells, making the assay well suited for cytotoxicity studies.
Tox21 Assay Protocol Summary:
The mixture of Hek293 cell suspension and reagents were dispensed at 600cells/6 ul/well in 1536-well tissue culture treated black solid bottom plates using a Multidrop dispenser. After the assay plates were incubated at a 37 C/5% CO2 incubator for 5 hours, 23 nL of compounds dissolved in DMSO, positive and negative controls was transferred to the assay plate by a pintool work station. The plates were incubated at 37 C for 40 hours. The luminescence intensity were measured at 0h, 8h, 16h, 24h, 32h and 40h time points using ViewLux plate reader during compound treatment.
Potency means the concentration at half of the fitted maximal effect.

SMILES | Potency | activity change, negative = cytotoxicity
CNC(=O)NC | inactive | –
COc1ccc(OC)c(NC(=O)CC(C)=O)c1 | inactive | –
NC(Cc1c[nH]c2ccccc12)C(=O)O (stereo not given) | inactive | –
O=P(O)(O)OCC(O)CO (stereo not given) | inactive | –
CCN1CN(CC)CN(CC)C1 | inactive | –
Cc1cc(O)c2c(c1)C(=O)c1cccc(O)c1C2=O | inactive | –
CC(=O)Nc1ncc([N+](=O)[O-])s1 | inactive | –
CCCCOC(=O)C(=O)OCCCC | inactive | –
Cc1ccccc1N1CCN(CCc2nnc3n2CCCC3)CC1 | inactive | –
CC(C)C(=O)Nc1cccc(C(F)(F)F)c1 | inactive | –
Cc1cc(C)cc([N+](=O)[O-])c1 | inactive | –
Cc1ccccc1OCC1CO1 (stereo not given) | inactive | –
CC(=O)c1ccc(OCC(=O)N2CCCCC2)cc1 | inactive | –
Nc1nc(=O)n([C@@H]2O[C@H](CO)[C@@H](O)[C@@H]2F)cc1I | inactive | –
CCCCC(C)C(=O)O (stereo not given) | inactive | –
NC(=O)NC(=O)Cc1ccccc1 | inactive | –
O=c1[nH]c(=O)c2ccccc2o1 | inactive | –
CC(C)c1ccccc1O | inactive | –
CC(=O)OC[C@H]1O[C@@H](OC(C)=O)[C@H](OC(C)=O)[C@@H]1OC(C)=O | inactive | –
CC(CC(=O)O)CC(C)(C)C (stereo not given) | inactive | –

SMILES | Potency | activity change, negative = cytotoxicity
O=C(O)c1c(Cl)ccc(Cl)c1Cl | inactive | –
O=S(=O)(O)CCO | inactive | –
O=C1OC(=O)c2cc(Oc3ccc4c(c3)C(=O)OC4=O)ccc21 | inactive | –
COCCOCCOCCOC | inactive | –
BrC/C=C/CBr | – | 1.42% [at 15.8 µM] (inactive)
CCCC(C)CC (stereo not given) | inactive | –
CC(C)COC(=O)CC(C(=O)OCC(C)C)S(=O)(=O)O (stereo not given) | inactive | –
CCCOCCOCCOCCO | inactive | –
O=S1(=O)CCCC1 | inactive | –
CC1CCC(C(C)(C)S)C(=O)C1 (stereo not given) | 6.92 µM (active) | –
CC(=O)Nc1ccc(C)cc1 | inactive | –
FC(F)(F)c1ccc(Cl)cc1Cl | inactive | –
NS(=O)(=O)c1ccccc1OC(F)(F)F | inactive | –
NS(=O)(=O)c1cc2c(cc1Cl)NC(CC1CCCC1)NS2(=O)=O (stereo not given) | inactive | –
O=C1c2ccccc2-c2ccccc21 | inactive | –
CCCCCN(CCCOC)C(=O)C(CCC(=O)O)NC(=O)c1ccc(Cl)c(Cl)c1 (stereo not given) | inactive | –
CCC(=O)OCCC(C)CCC=C(C)C (stereo not given) | inactive | –
C1=CCC(c2ccccc2)CC1 (stereo not given) | inactive | –
NCCc1ccn[nH]1 | inactive | –
O=C1NC2NC(=O)NC2N1 (stereo not given) | inactive | –
